We go through five compounds from PubChem BioAssay.

Assay [1] concerns Wnt5a (protein binding on small-molecule microarray). Nature of the assay: Wnt5a binders on small-molecule microarray, primary screen, biophysical, 635/667 nm fluorescence (AID 1142).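 Note: fluorescence read at 667 nm with signal to noise per printed feature.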 As to conditions: 635 nm fluorescence, higher = more signal.
Assay [2] can be described thus: cell viability in Huh7 cells, primary screen, cytotoxicity control for HCV replication inhibitor project, CellTiter-Glo luminescence, basal, 48 h (AID 1143).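 Note: Huh7 hepatoma cells carrying a hepatitis C replication reporter with no stimulus; test concentration not given here.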 As to conditions: Huh7 HCV replicon, higher = more signal, called active from +8 up or from −8 down.
Assay [3] in a line: P. aeruginosa biofilm formation inhibitors, primary screen, PAO1 strain, BacTiter-Glo luminescence, LB-PBS (AID 1144). Conditions: 12 h, higher = more signal.
Assay [4] in a line: CREB reporter modulators without forskolin, primary screen, cell-based, PC12, CRE-LacZ reporter, unstimulated (AID 1145). Conditions: no forskolin, luminescence, 4.5 h, higher = more signal, called active from +8 up or from −8 down.
A short description of assay [5]: CREB reporter modulators under forskolin, primary screen, cell-based, PC12, CRE-LacZ reporter, forskolin-stimulated (AID 1146).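 Note: PC12 cells with 6xCRE LacZ reporter stimulated by forskolin 10 µM; beta-galactosidase reporter signal reflecting CREB driven transcription.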 Conditions: luminescence, 4.5 h, higher = more signal, called active from +8 up or from −8 down.
Assay [6] concerns the target Streptavidin (Streptomyces avidinii) (UniProt P22629). Nature of the assay: streptavidin binders on small-molecule microarray, primary screen, artefact control for SMM compound annotation, biophysical, 635/667 nm fluorescence (AID 1147).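 Note: signal reflects streptavidin binding to arrayed compounds as a control protein.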 As to conditions: streptavidin binding, higher = more signal.
Assay [7] can be described thus: small-molecule binders of probe aInhba, primary screen, biochemical, small-molecule microarray, 635/667 nm fluorescence (AID 1148).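 Note: score merges 667nm spot fluorescence with signal-to-noise for antibody binding to printed compounds.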 As to conditions: higher = more signal.
Assay [8] deals with Torsin-1A (Homo sapiens) (UniProt O14656). Nature of the assay: torsin A binders from cell lysate, primary screen, small-molecule microarray, wild-type, 635/667 nm (AID 1149). Conditions: COS7 hTOR1A-WT lysate, 635 nm fluorescence, higher = more signal.
The target is the same in assay [9]. Nature of the assay: small-molecule binders of mutant TOR1A in lysate, primary screen, cell lysate, small-molecule microarray, COS7 lysate, 635/667 nm fluorescence (AID 1150).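 Note: score pools 667 nm emission and signal to noise measuring lysate protein binding.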 Conditions: COS7 hTOR1A mutant lysate, 635 nm fluorescence, higher = more signal.
Assay [10] concerns Sonic hedgehog protein (Shh). Nature of the assay: small-molecule binders of Shh protein, primary screen, biochemical, small-molecule microarray, 635/667 nm fluorescence (AID 1151).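 Note: Shh protein binding to compounds spotted on small-molecule microarray slides; score combines spot fluorescence intensity with signal-to-noise across triplicate slides.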 Conditions: small-molecule microarray binding, 635 nm fluorescence; higher = more signal.
A short description of assay [11]: E. coli DRC41 culture turbidity changes, primary screen, E. coli filamentation inducer project, strain DRC41, OD650, 48 h (AID 1152).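 Note: E. coli MC1000 strain DRC41 lacking acrAB efflux pump and sulA.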 As to conditions: E. coli DRC41 (acrAB sulA), higher = more signal, called active from +8 up or from −8 down.
Assay [12] is described as follows: small-molecule binders of probe aLefty1, primary screen, biochemical, small-molecule microarray, 635/667 nm fluorescence (AID 1153).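 Note: score merges spot fluorescence with signal-to-noise ratio from the scanned slide images.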 As to conditions: higher = more signal.
Assay [13] in a line: PSAC antagonists in infected red cells, primary screen, cell-based, P. falciparum Indochina, OD700, 1 h (AID 1154). As to conditions: P. falciparum Indochina infected RBC osmotic lysis, higher = more signal, called active from +8 up or from −8 down.
Assay [14] in a line: PSAC antagonists in infected red cells, primary screen, cell-based, P. falciparum Indochina, OD700, 2 h (AID 1155).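 Note: lysis reports solute entry through the parasite surface anion channel PSAC; channel blockers reduce lysis of infected cells.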 As to conditions: P. falciparum Indochina infected erythrocytes, osmotic lysis OD700; higher = more signal, called active from +8 up or from −8 down.
Assay [15] in a line: osmotic lysis modulators in infected erythrocytes, primary screen, PSAC antagonist project, cell-based, P. falciparum Indochina, OD700, 3 h (AID 1156). As to conditions: higher = more signal, called active from +8 up or from −8 down.
Assay [16] is described as follows: PSAC antagonists in infected red cells, primary screen, cell-based, P. falciparum Indochina, OD700, 18 h (AID 1157). Conditions: P. falciparum Indochina infected erythrocytes, osmotic lysis OD700, 18 h; higher = more signal, called active from +8 up or from −8 down.
Assay [17] can be described thus: modulators of S6 phosphorylation in cells, primary screen, cell-based, A549, cytoblot, luminescence, serum-stimulated (AID 1158).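 Note: serum-stimulated A549 lung adenocarcinoma cells; signal is phosphorylated S6 detected by cytoblot immunostaining with HRP secondary.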 Conditions: A549 phospho-S6 cytoblot, 5 h, higher = more signal.
Assay [18] addresses NADPH oxidase 2 (Homo sapiens) (UniProt P04839). Nature of the assay: NOX2-dependent H2O2 signal modulators, primary screen, NOX inhibitor project, cell-based, HEK293-NOX2, PMA-stimulated, Amplex Red fluorescence (AID 1159). Note: test concentration not given here. As to conditions: 45 min, higher = more signal, called active from +8 up or from −8 down.
Assay [19] concerns the target NADPH oxidase 4 (Homo sapiens) (UniProt Q9NPH5). The assay can be described thus: NOX4-dependent H2O2 signal modulators, primary screen, NOX inhibitor project, cell-based, HEK293-NOX4, tetracycline-induced, Amplex Red fluorescence (AID 1160). As to conditions: 45 min, higher = more signal, called active from +8 up or from −8 down.
Assay [20] has as its target NADPH oxidase 5 (Homo sapiens) (UniProt Q96PH1). The assay can be described thus: NOX5-dependent H2O2 signal modulators, primary screen, NOX inhibitor project, cell-based, HEK293-NOX5, Amplex Red fluorescence (AID 1161). As to conditions: HEK293-NOX5, ionomycin, 45 min, higher = more signal.

Calls of active or inactive are those of the source. Unless noted, the rule behind the calls is not given here.

Sequence of NADPH oxidase 5 (Homo sapiens) (Q96PH1 whole entry, looked up): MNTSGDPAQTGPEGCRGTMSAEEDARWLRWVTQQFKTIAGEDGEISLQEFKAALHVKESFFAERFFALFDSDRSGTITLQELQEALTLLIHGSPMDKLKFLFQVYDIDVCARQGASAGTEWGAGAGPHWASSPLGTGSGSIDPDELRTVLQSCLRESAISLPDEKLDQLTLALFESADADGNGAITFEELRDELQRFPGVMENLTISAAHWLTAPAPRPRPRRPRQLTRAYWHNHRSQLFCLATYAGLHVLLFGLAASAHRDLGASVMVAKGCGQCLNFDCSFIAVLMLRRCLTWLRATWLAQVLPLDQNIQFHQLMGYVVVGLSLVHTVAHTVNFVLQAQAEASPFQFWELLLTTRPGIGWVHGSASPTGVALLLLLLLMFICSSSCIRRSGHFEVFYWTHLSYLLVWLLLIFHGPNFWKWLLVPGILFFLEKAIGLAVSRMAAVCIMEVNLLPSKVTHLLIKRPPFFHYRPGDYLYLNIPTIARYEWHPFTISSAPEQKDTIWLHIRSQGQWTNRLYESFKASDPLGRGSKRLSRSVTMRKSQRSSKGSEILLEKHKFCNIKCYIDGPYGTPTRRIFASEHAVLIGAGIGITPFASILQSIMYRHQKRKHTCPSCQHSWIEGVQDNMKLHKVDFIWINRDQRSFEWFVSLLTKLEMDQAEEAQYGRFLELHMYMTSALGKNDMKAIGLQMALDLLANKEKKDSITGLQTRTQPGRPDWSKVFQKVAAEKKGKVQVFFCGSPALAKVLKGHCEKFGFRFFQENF
Sequence of NADPH oxidase 2 (Homo sapiens) (P04839 whole entry, looked up): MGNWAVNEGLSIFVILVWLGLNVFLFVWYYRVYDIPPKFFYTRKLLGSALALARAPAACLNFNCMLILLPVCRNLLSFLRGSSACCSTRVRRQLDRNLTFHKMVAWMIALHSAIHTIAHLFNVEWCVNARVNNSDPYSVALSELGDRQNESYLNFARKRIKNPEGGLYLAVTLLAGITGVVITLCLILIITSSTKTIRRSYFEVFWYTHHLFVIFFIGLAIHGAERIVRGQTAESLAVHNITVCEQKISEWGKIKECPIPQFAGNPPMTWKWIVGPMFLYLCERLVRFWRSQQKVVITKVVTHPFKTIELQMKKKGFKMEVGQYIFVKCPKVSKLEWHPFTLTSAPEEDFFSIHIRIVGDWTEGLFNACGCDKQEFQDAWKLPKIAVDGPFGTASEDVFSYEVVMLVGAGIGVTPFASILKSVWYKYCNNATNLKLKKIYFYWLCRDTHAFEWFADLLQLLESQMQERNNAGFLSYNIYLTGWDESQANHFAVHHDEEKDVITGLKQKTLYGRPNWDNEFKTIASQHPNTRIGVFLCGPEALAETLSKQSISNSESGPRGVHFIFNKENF
Sequence of Streptavidin (Streptomyces avidinii) (P22629 whole entry, looked up): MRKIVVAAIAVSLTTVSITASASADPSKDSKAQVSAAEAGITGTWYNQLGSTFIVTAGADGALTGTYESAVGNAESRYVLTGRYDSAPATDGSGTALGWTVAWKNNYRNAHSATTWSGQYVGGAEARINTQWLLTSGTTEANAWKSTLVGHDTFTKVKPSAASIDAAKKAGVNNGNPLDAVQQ
Sequence of Torsin-1A (Homo sapiens) (O14656 whole entry, looked up): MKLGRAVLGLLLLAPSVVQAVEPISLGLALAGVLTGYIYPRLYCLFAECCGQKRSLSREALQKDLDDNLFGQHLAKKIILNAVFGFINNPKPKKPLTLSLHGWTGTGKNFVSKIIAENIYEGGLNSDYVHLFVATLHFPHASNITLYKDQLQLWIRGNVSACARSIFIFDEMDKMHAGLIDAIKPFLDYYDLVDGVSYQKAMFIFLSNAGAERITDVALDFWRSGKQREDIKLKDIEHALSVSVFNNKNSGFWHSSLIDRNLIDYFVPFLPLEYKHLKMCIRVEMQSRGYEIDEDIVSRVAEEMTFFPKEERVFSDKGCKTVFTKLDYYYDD
Sequence of NADPH oxidase 4 (Homo sapiens) (Q9NPH5 whole entry, looked up): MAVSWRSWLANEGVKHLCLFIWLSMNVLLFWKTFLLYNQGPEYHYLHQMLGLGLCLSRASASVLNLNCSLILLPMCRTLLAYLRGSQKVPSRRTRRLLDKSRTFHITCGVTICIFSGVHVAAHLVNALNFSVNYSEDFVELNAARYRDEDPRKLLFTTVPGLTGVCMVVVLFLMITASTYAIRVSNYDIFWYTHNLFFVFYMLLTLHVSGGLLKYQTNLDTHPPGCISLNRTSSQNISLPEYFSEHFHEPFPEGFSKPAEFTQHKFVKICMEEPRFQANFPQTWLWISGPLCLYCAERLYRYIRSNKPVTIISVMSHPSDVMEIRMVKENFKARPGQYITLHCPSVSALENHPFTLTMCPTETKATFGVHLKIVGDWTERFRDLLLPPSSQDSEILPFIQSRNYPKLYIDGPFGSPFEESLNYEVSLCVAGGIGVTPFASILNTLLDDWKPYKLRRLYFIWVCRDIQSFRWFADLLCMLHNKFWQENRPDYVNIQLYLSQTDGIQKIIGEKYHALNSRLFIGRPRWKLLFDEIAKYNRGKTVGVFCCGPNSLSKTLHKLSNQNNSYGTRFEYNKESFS

Consider `CCCCOC(OCCCC)C(O)CSc1ccc2ccccc2c1` (stereo not given), for which the composite z-score was 0.133 in assay [1]; 0.465 in assay [6]; -0.282 in [7]; 0.453 with Torsin-1A (Homo sapiens) [8]; -0.0078 with Torsin-1A (Homo sapiens) [9]; 0.789 in assay [10]. This compound gave a composite z-score in assay [12] of -0.103. Also, the z-score in [2] was -0.657 (inactive); in assay [3], -0.315 (inactive); in assay [4], 1.01 (inactive); in assay [5], 0.257 (inactive); in assay [11] it was 0.278 (inactive); in assay [13] it was 5.46 (inactive). In addition, the z-score in assay [14] was 0.667 (inactive); in assay [15], -1.43 (inactive); in assay [16] it was 0.248 (inactive); in assay [17], -0.455; in assay [18], -0.28 (inactive); in assay [19], -0.657 (inactive). Further, in [20], the z-score is -3.7.

On to `COc1ccc(OC[C@H]2CN3[C@@H](CC[C@@H](C)[C@@H]3c3ccc(Br)cc3)C(=O)O2)cc1`, for which the composite z-score in [1] is -0.144; in assay [6] it was 0.169; in assay [7] it was -0.2; with Torsin-1A (Homo sapiens) [8], 0.357; in the assay with Torsin-1A (Homo sapiens) [9], 0.28; in [10], 0.583. Moreover, the composite z-score in assay [12] was 0.0861. Also, the z-score in assay [2] is -0.202 (inactive); in assay [3] it was -0.225 (inactive); in assay [4] it was 2.62 (inactive); in assay [5] it was -0.165 (inactive); in [11] it was -0.228 (inactive); in [13], 2.04 (inactive). Further, the z-score is 1.25 (inactive) in assay [14]; 0.345 (inactive) in assay [15]; 0.343 (inactive) in assay [16]; 0.936 in assay [17]; -0.783 (inactive) in [18]; -1.61 (inactive) in assay [19]. The z-score in assay [20] was -0.392.

`CC(C)(C)N1C(=O)[C@H]2[C@H]3[C@H](O)[C@H](O)CC(=NNC(=O)OCc4ccccc4)[C@@H]3CC[C@H]2C1=O`: the composite z-score in assay [1] is -0.0841; in assay [6], 0.171; in [7] it was -0.13; with Torsin-1A (Homo sapiens) [8] it was 0.472; with Torsin-1A (Homo sapiens) [9], 0.322; in assay [10] it was 0.226. Besides, in assay [12], the composite z-score is -0.153. The z-score is 0.633 (inactive) in assay [2]; -0.0893 (inactive) in [3]; -0.0258 (inactive) in [4]; 0.314 (inactive) in [5]; 0.323 (inactive) in assay [11]; 0.0391 (inactive) in [13]. Also, the z-score in [14] was 0.193 (inactive); in assay [15], -0.279 (inactive); in assay [16], -0.385 (inactive); in assay [17], -0.731; in assay [18], 0.788 (inactive); in assay [19], 0.739 (inactive). Further, in assay [20], the z-score stood at 0.0356.

As to `CO[C@@H]1COC(=O)[C@@H]2CCCN2C(=O)[C@@H](C)COC(=O)CCC[C@H]1C`, the composite z-score in assay [1] was -0.0105; in assay [6], 1.21; in assay [7], -0.153; in the assay with Torsin-1A (Homo sapiens) [8], 1.21; with Torsin-1A (Homo sapiens) [9] it was 0.241; in assay [10] it was 1.18. In [12], this compound showed a composite z-score of -0.241. The z-score was -0.848 (inactive) in [2]; -0.506 (inactive) in assay [3]; 0.355 (inactive) in [4]; -0.269 (inactive) in assay [5]; -0.476 (inactive) in [11]; -0.238 (inactive) in [13]. For the same compound, the z-score is -1.48 (inactive) in [14]; -0.0716 (inactive) in assay [15]; -2.21 (inactive) in assay [16]; 2.43 in assay [17]; -0.634 (inactive) in assay [18]; 0.0989 (inactive) in assay [19]. For the same compound, the z-score in [20] is 0.43.

In the case of `COc1ccc(COC(=O)NN=C2C[C@@H](O)[C@@H](O)[C@@H]3[C@@H]4C(=O)N(C(C)(C)C)C(=O)[C@@H]4CC[C@@H]23)cc1`, the composite z-score in [1] is 0.211; in [6] it was 0.244; in assay [7] it was 0.0086; with Torsin-1A (Homo sapiens) [8], 0.385; in the assay with Torsin-1A (Homo sapiens) [9], 1.47; in assay [10], 0.612. Also, in assay [12], the composite z-score was -0.328. The z-score was 0.22 (inactive) in [2]; 0.224 (inactive) in assay [3]; 0.973 (inactive) in assay [4]; 0.384 (inactive) in assay [5]; 0.244 (inactive) in assay [11]; 0.339 (inactive) in [13]. In addition, the z-score in assay [14] was -0.039 (inactive); in assay [15], -0.609 (inactive); in assay [16] it was -0.0118 (inactive); in assay [17], 1.14; in [18], -0.384 (inactive); in assay [19], 0.808 (inactive). This compound gave a z-score in assay [20] of 0.315.
